# The supplement of paper PMC8728848
# The entries come from a sample that favours the strongest signals as a whole.
# B1: PX14343E-bfa-545-24-545 (Bacteroides fragilis) (protein)
# chain: LDRYPQEELSDGSFWKTPDDANKVVSDLYGYLSTWDQDNDINSDNATMGIKWAAGNVSKGIYDPADQGWSGDYANVRQCNLILSKIDEIPDYPEADKTKALGQVYFFRAYIYFNLIRSFGDVPYIDKPLDLKDMEGITRMPRAEVYEKIMADFDKAIAALPTEWGASDYGRVTKGAAMAMKARAALYYGNWDTAATEAKNVMDLGLYELYDKDNTGKYAELFWEKADGCDEFILVTQFNYPDKTHYLMGWECFPTKGWGGMNPTQSLVDAFEDSEGAPISKSKIYDPTDPFKNRDPRLEVDILHDGEEMYGVTIKVAPLASSGSTGINQHNDATETGYYGQKWLDPSLDPLSDGWNMGKDWVHIRYAEVLLTYAEAKNELQGLDPEAFDAVNQVRRRVGMPELQNTDPSKPTYCATQDDLRQRIRNEWRVEFCLEGGKRMWDIRRWGIAKDVLNAPFEGLKYKIVDNPNDPDKKVDGGKMCILYQGDPIILSGSRYSDNNYLFPVPQSEIDLNPALTQNPGY
# Tests used:
# Experiment in all cases: glycan array binding signal (z-score within array); higher = stronger binding
# Details in all cases: glycan notation: IUPAC condensed, linker removed
# [1] = target: GlcA(b1-3)Gal
# Summary of the method: (§1)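 The binding signal is a Z-score computed within each array and averaged over linkers. Arrays of the same protein sequence at different concentrations or buffers were also averaged together. Data originate from 3228 arrays in the Consortium for Functional Glycomics database, kept only where the protein sequence was available.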
# [2] = target: GlcA3S(b1-3)Gal(b1-4)GlcNAc(b1-2)Man
# Summary of the method: as §1
# [3] = target: GlcNAc(a1-4)Gal(b1-4)GalNAc
# Summary of the method: as §1
# [4] = target: GlcNAc(a1-4)Gal(b1-4)GlcNAc(b1-3)Gal(b1-4)[Fuc(a1-3)]GlcNAc(b1-3)Gal(b1-4)[Fuc(a1-3)]GlcNAc
# Summary of the method: as §1
# [5] = target: GlcNAc(b1-2)[GlcNAc(b1-4)]Man(a1-3)[GlcNAc(b1-4)][GlcNAc(b1-2)[GlcNAc(b1-6)]Man(a1-6)]Man(b1-4)GlcNAc(b1-4)[Fuc(a1-6)]GlcNAc
# Summary of the method: as §1
# [6] = target: GlcNAc(b1-3)Fuc
# Summary of the method: as §1
# [7] = target: GlcNAc(b1-3)Gal(b1-4)GlcNAc(b1-2)[GlcNAc(b1-3)Gal(b1-4)GlcNAc(b1-6)]Man(a1-6)[GlcNAc(b1-3)Gal(b1-4)GlcNAc(b1-2)Man(a1-3)]Man(b1-4)GlcNAc(b1-4)GlcNAc
# Summary of the method: as §1
# [8] = target: GlcNAc(b1-3)Gal(b1-4)GlcNAc(b1-3)[GlcNAc(b1-3)Gal(b1-4)GlcNAc(b1-3)]GalNAc
# Summary of the method: as §1
# [9] = target: Man(a1-2)Man(a1-3)Man
# Summary of the method: as §1
# [10] = target: Neu5Ac(a2-3)Gal
# Summary of the method: as §1
# [11] = target: Neu5Ac(a2-3)Gal(b1-3)GalNAc(b1-4)[Neu5Ac(a2-3)]Gal(b1-4)Glc
# Summary of the method: as §1
# [12] = target: Neu5Ac(a2-3)Gal(b1-3)GalNAc(b1-4)[Neu5Ac(a2-8)Neu5Ac(a2-3)]Gal(b1-4)Glc
# Summary of the method: as §1
# [13] = target: Neu5Ac(a2-3)Gal(b1-3)[Neu5Ac(a2-6)]GlcNAc(b1-3)[Fuc(a1-3)[Gal(b1-4)]GlcNAc(b1-6)]Gal(b1-4)Glc
# Summary of the method: as §1
# [14] = target: Neu5Ac(a2-3)Gal(b1-3)]Neu5Ac(a2-3)Gal(b1-4)]GlcNAc
# Summary of the method: as §1
# [15] = target: Neu5Ac(a2-3)Gal(b1-4)GlcNAc(b1-2)Man(a1-3)[GlcNAc(b1-4)][Neu5Ac(a2-3)Gal(b1-4)GlcNAc(b1-2)Man(a1-6)]Man(b1-4)GlcNAc(b1-4)GlcNAc
# Summary of the method: as §1
# [16] = target: Neu5Ac(a2-3)Gal(b1-4)GlcNAc(b1-3)[Neu5Ac(a2-3)Gal(b1-4)GlcNAc(b1-6)]GalNAc
# Summary of the method: as §1
# [17] = target: Neu5Ac(a2-3)Gal(b1-4)[Fuc(a1-3)]GlcNAc(b1-3)Gal(b1-4)GlcNAc
# Summary of the method: as §1
# [18] = target: Neu5Ac(a2-3)Gal(b1-4)[Fuc(a1-3)]GlcNAc(b1-6)[Neu5Ac(a2-3)Gal(b1-3)]GalNAc
# Summary of the method: as §1
# [19] = target: Neu5Ac(a2-6)Gal(b1-4)Glc
# Summary of the method: as §1
# [20] = target: Neu5Ac(a2-6)Gal(b1-4)GlcNAc(b1-2)Man
# Summary of the method: as §1
# [21] = target: Neu5Ac(a2-6)Gal(b1-4)GlcNAc(b1-2)Man(a1-6)[GlcNAc(b1-2)Man(a1-3)]Man(b1-4)GlcNAc(b1-4)GlcNAc
# Summary of the method: as §1
# [22] = target: Neu5Ac(a2-6)Gal(b1-4)GlcNAc(b1-3)Gal(b1-4)GlcNAc
# Summary of the method: as §1
# [23] = target: Neu5Ac(a2-6)Gal(b1-4)GlcNAc(b1-3)Gal(b1-4)GlcNAc(b1-3)[Neu5Ac(a2-6)Gal(b1-4)GlcNAc(b1-3)Gal(b1-4)GlcNAc(b1-6)]GalNAc
# Summary of the method: as §1
# [24] = target: Neu5Ac(a2-6)Gal(b1-4)GlcNAc(b1-3)[Neu5Ac(a2-6)Gal(b1-4)GlcNAc(b1-6)]GalNAc
# Summary of the method: as §1
# [25] = target: Neu5Ac(a2-6)Gal(b1-4)GlcNAc(b1-6)[Gal(b1-3)GlcNAc(b1-3)]Gal(b1-4)Glc
# Summary of the method: as §1
# [26] = target: Neu5Ac(a2-6)Gal(b1-4)GlcNAc(b1-6)[Gal(b1-3)]GalNAc
# Summary of the method: as §1
# [27] = target: Neu5Ac(a2-8)Neu5Ac(a2-8)Neu5Ac(a2-3)[Gal(b1-3)GalNAc(b1-4)]Gal(b1-4)Glc
# Summary of the method: as §1
binder,measurement,setting,value
B1,glycan array binding signal (z-score),[1],-0.027
same,glycan array binding signal (z-score),[2],-0.441
same,glycan array binding signal (z-score),[3],0.655
same,glycan array binding signal (z-score),[4],8.96
same,glycan array binding signal (z-score),[5],-0.534
same,glycan array binding signal (z-score),[6],-0.635
same,glycan array binding signal (z-score),[7],0.412
same,glycan array binding signal (z-score),[8],-0.23
same,glycan array binding signal (z-score),[9],-0.688
same,glycan array binding signal (z-score),[10],-0.082
same,glycan array binding signal (z-score),[11],-0.236
same,glycan array binding signal (z-score),[12],-0.153
same,glycan array binding signal (z-score),[13],0.395
same,glycan array binding signal (z-score),[14],-1.08
same,glycan array binding signal (z-score),[15],0.058
same,glycan array binding signal (z-score),[16],-0.912
same,glycan array binding signal (z-score),[17],-0.873
same,glycan array binding signal (z-score),[18],0.423
same,glycan array binding signal (z-score),[19],-0.096
same,glycan array binding signal (z-score),[20],-0.34
same,glycan array binding signal (z-score),[21],0.074
same,glycan array binding signal (z-score),[22],-0.139
same,glycan array binding signal (z-score),[23],2.92
same,glycan array binding signal (z-score),[24],2.89
same,glycan array binding signal (z-score),[25],-0.484
same,glycan array binding signal (z-score),[26],-0.085
same,glycan array binding signal (z-score),[27],-0.399
